CCHF vOTU inh-1 = blocks the CCHF virus ovarian tumor domain protease; CCHFV vOTU protease, Pep-AMC fluorescence; inhibition, % at 11.5 µM; 0.55% of 370,000 active; AID 651958; note: 0% = vehicle wells with enzyme and 100% = no enzyme wells
SARS 3CLpro inh = SARS-CoV 3CLpro protease inhibition. recombinant SARS-CoV 3CLpro, quenched FRET peptide cleavage. 0.14% of 290,000 active. inhibition, % at 6 µM. P0C6X7. AID 1706; in the data active = inhibition above about 12%
PrP UTR inh = inhibition of PrP 5' UTR reporter expression; cell-based PrP 5' UTR mRNA reporter, plate reader; inhibition, % (no concentration beside the values); 0.35% of 340,000 active; AID 488862; in the data active = inhibition above about 52%; note: 0 = median of the neutral control wells
PrPC surface inh = inhibitors of human cell surface prion protein PrPC. TR-FRET read-out. inhibition, % at 13.8 µM. 0.43% of 370,000 active. AID 720596; in the data active = inhibition above about 24%; note: 0% = median of the test wells and 100% = reference compound wells
CCHF vOTU inh-2 = confirmation of CCHF virus vOTU protease inhibitors; shares compounds with CCHF vOTU inh-1; Recombinant CCHFV vOTU, Pep-AMC fluorescence; inhibition, % at 11.5 µM; 17% of 1,900 active; AID 686976
Active calls of the source: *; nt = not tested or not shown. The list is not random: actives were taken first. Their share in the collection is about 1.3%. Cut-off read from the data, not from the text of the source, unless noted: active = inhibition above about 30%; inactive = the rest.

SMILES	CCHF vOTU inh-1	SARS 3CLpro inh	PrP UTR inh	PrPC surface inh	CCHF vOTU inh-2
CCN(c1ccc(NC(=O)COC(=O)C2CCN(c3ccc(C(F)(F)F)cn3)CC2)cc1)C(C)C	30*	nt	-39	5	23
CN(c1ccccc1)c1ccc(/C=C(/CCC(=O)O)c2nc3ccccc3s2)cc1[N+](=O)[O-]	32*	nt	-2	-12	26
CCn1c(SCC(=O)OC)nc2sc3c(c2c1=O)CC(C)(C)OC3	-2	-3	14	7	nt
O=C(COc1ccc(NC(=O)c2ccccc2)cc1)c1ccccc1	31*	3	-15	6	-13
O=C(NCc1ccccc1)c1ccccc1Br	-2	2	-10	-8	nt
Cc1ccc(C)n1-c1ccc(C(=O)Nc2ccccc2)cc1	26	-3	-54	6	nt
CC(C)C(C(=O)NCc1ccccc1)N(CC1CCCO1)C(=O)CNS(=O)(=O)c1ccccc1 (stereo unspecified)	2	6	-5	5	nt
CC(=O)c1ccc(NC(=O)c2ccc(NC(=O)c3ccco3)cc2)cc1	nt	2	-2	nt	nt
CC(=O)Nc1ccc(Br)c2ccccc12	-2	0	-4	21	nt
Cc1ccc(C(=O)OCC(=O)Nc2cc(C(C)(C)C)nn2-c2ccccc2)c(O)c1	33*	nt	-1	4	-6
COC(=O)N/N=C1/C/C(=N\NC(=O)OC)c2ccccc21	89*	-4	-19	-15	72*
CN(C(=S)Nc1ccc(Oc2ccccc2)cc1)c1ccc(O)cc1	30*	-1	-8	1	-24
COc1cccc(NC(=O)Nc2cccn(Cc3ccccc3)c2=O)c1	-5	0	16	8	nt
NS(=O)(=O)c1ccc(CCn2c(=S)[nH]c3ccccc3c2=O)cc1	-12	2	-25	1	nt
O=C(NC(c1ccc(F)cc1)c1ccc2ccccc2n1)C1CCN(CCOc2ccc(F)cc2)CC1 (stereo unspecified)	32*	nt	nt	-7	-10
CN(C)c1ccc(-c2[nH][nH]c(=O)c2NC(=O)c2ccc3ccccc3n2)cc1	105*	nt	nt	-4	-11
CC1(c2ccccc2Br)NC(=O)N(CC(=O)Nc2ccc(S(N)(=O)=O)cc2)C1=O (stereo unspecified)	0	-5	-84	2	nt
O=C1C[C@@H](O)[C@H](O)c2cccc(O)c21	45*	nt	nt	-4	-2
Cc1c(C(c2cccc([N+](=O)[O-])c2O)c2c(C)n(C)n(-c3ccccc3)c2=O)c(=O)n(-c2ccccc2)n1C	-2	-2	-13	-5	nt
COc1cc(O)c(C(C)=O)cc1OC	15	0	-1	-2	nt
Nc1ccc(Br)c2cccnc12	101*	0	-18	-4	1
COc1ccccc1NS(=O)(=O)c1ccc(C)c(C(=O)NCc2cccnc2)c1	3	nt	-12	8	nt
CN(C)c1ncc(C2=C(Cl)C(=O)C(N3CCCC3)=C(Cl)C2=O)s1	62*	6	-5	-8	49*
CC1(C(=O)NS(=O)(=O)c2ccccc2Cl)CCN1C(=O)CC1CCCCC1 (stereo unspecified)	0	nt	nt	8	nt
COc1cc(-c2coc3c(C(=O)NCc4ccccc4)cccc23)ccc1O	41*	nt	nt	2	-5
SMILES	CCHF vOTU inh-1	SARS 3CLpro inh	PrP UTR inh	PrPC surface inh	CCHF vOTU inh-2
Cc1cc(C(=O)CSc2nc(N)cc(=O)[nH]2)c(C)n1CC1CCCO1 (stereo unspecified)	7	nt	-17	0	nt
CCc1ccc(-c2csc(NC(=O)C3CC(=O)N(c4ccc5c(c4)OCCO5)C3)n2)cc1 (stereo unspecified)	30*	5	-12	6	-22
COc1ccc(CN2C(=O)CSCC2(C)C(=O)Nc2c(C)cccc2C)cc1 (stereo unspecified)	6	nt	nt	6	nt
O=C(COC(=O)Cc1ccc(Cl)cc1Cl)NC1CC1	32*	nt	-18	-8	-11
COc1ccccc1N1C(=NC(=O)C(C)Oc2ccccc2)SC2CS(=O)(=O)CC21 (stereo unspecified)	-6	0	-5	-6	nt
O=Cc1ccc(-c2cccc([N+](=O)[O-])c2)o1	-1	4	-35	-25	nt
CCN(CC)c1nc(N)c2c(N)nc3c(c2c1C#N)CC(c1ccccc1)O3 (stereo unspecified)	-10	-3	4	-6	nt

Compound activity from PubChem.
